From ChEMBL document CHEMBL3988442, “University of Dundee, Small-Polar-MMV Screening Library” (2021) come the findings set out here.

Each structure is given as a SMILES string. In all, about 48,000 compounds went through this assay and about 13,000 (27%) showed an effect of 50% or more. This is one part of the list.

For the test, the system named is Wolbachia pipientis. The test can be described thus: Anti-Wolbachia Cell-Based Screen. It is filed as functional. On the set-up: scale not given: in the data most compounds retested in dose-response had high values. To be noted: 5 µM.
As for `c1csc(-c2nc(CN3CCOC(Cn4cncn4)C3)cs2)c1` (stereo not given), the “Percent Effect” value is recorded as -0.6055%. Then `CN1CC[C@@H]2[C@@H](CO[C@H]2CNC(=O)c2nccn2C)C1.O=C(O)C(F)(F)F`, with -30.91%.

Regarding `CC(C)CCN(c1cn[nH]c1)S(=O)(=O)c1cccc(C#N)c1`, the “Percent Effect” value is on record as -0.3515%. Turning to `CCC1CCC(NCCN2CCOCC2)CC1` (stereo not given), the “Percent Effect” value turned out to be -1.764%. As for `CN(Cc1ncnn1C)c1ccnc(Cc2ccccc2)n1`, the figure is -0.8819%; as for `O=C(Nc1ccc(F)cc1)C1CNCCN1C(=O)CC1CCCCC1` (stereo not given), -14.62%. As for `CCOC(=O)CNC(=O)N1CCc2onc(-c3ccc(Cl)cc3)c2C1`, the “Percent Effect” value was -4.75%.

Regarding `Cc1[nH]ccc1C(=O)N1CCC2(CC1)c1nc[nH]c1CCN2CC(C)C`, the “Percent Effect” value is recorded as 14.8%. Then `CC(=O)c1ccc(NCc2cc3n(n2)CCCN(S(C)(=O)=O)C3)nc1`, with -0.5632%; and `Cn1cnnc1C1CCCN(C(=O)c2cc(Cl)cc(Cl)c2)C1` (stereo not given), with 113.5%.

On to `CC1CN(c2ccc(CNC(=O)NCCn3ccnc3)cn2)CCO1` (stereo not given), for which the “Percent Effect” value was -7.777%. Then `CC(C)CN(CCc1ccccc1)Cc1nc2c(cnn2C)c(=O)[nH]1`, with 122.3%.

With `O=C(NC1CC1)C1CNCCN1C(=O)COc1ccc2c(c1)OCO2` (stereo not given), the “Percent Effect” value is on record as 8.797%. As for `O=C(c1ccncc1)N1CCCC1C1CCN(Cc2ccccc2)CC1` (stereo not given), the figure is -37.72%; as for `COCCSc1ccc(-n2cccn2)nn1`, 0.3938%. Then `N#Cc1nccnc1N1CCC(C(O)c2cccs2)CC1` (stereo not given), with 6.256%; and `Cc1cc(C)n(CC2CCCN2C(=O)Cc2c(C)noc2C)n1` (stereo not given), with 2.87%; and `Cc1nc(COC[C@]23COC[C@H]2CN(Cc2ccoc2)C3)cs1.O=C(O)C(F)(F)F`, with -5.417%. `Cn1ccc(-c2cc(C(=O)N3CCC(C(N)=O)CC3)c3ccccn23)n1`: the “Percent Effect” value is on record as 110.4%. As to `Cc1cccc(CN2CCO[C@@H]3CC(COc4ccccn4)C[C@H]32)n1.O=C(O)C(F)(F)F.O=C(O)C(F)(F)F` (stereo not given in full), the “Percent Effect” value worked out at 94.81%.

Take `Cc1ccc2nc(C(=O)N(C)[C@@H]3CC[C@@H](N4CCCC4)[C@@H]3O)cn2c1`: the “Percent Effect” value is on record as 129%.

Take `Cn1cccc1CN1CCC2(CC1)CC(Oc1cccnc1)C2.O=C(O)C(F)(F)F.O=C(O)C(F)(F)F`: the “Percent Effect” value is 9.854%. As for `NC(=O)C1CN(C(=O)Nc2ccccc2SC2CCCC2)CCO1` (stereo not given), the figure is 100%. In the case of `Cc1nn2c(nc1=O)-c1ccccc1NC2C(=O)O` (stereo not given), the “Percent Effect” value is -8.075%. In the case of `CC(=O)N1CCN(C(=O)CNc2ccc3ncsc3c2)CC1`, the “Percent Effect” value was -9.479%. `CCCN1CCCn2nc(CNC(=O)C3CCOC3)cc2C1` (stereo not given): the “Percent Effect” value is -8.283%.

For the compound `CN1CCC(n2nc(Cc3cccc(Cl)c3)nc2Cn2cnnn2)CC1`, the “Percent Effect” value is 20.47%. Take `Cc1ncnc2c1CCN(C(=O)c1ccncc1)CC2.O=C(O)C(F)(F)F`: the “Percent Effect” value is given as -2.654%.

Consider `O=C(NCc1ccco1)[C@@H]1COC[C@H]2CN(c3ncc(F)cn3)C[C@H]21.O=C(O)C(F)(F)F`, for which the “Percent Effect” value is reported as 0.4075%.

Take `CCN1CCN(c2ncc(-c3cc(C)no3)c(-c3ccc(C)s3)n2)CC1`: the “Percent Effect” value is reported as -7.299%. For `COc1ccc(-c2ccccc2CCN)c(OC)c1OC`, the “Percent Effect” value is given as -10.47%. Then `CCCS(=O)(=O)N1CC(=O)N(Cc2cccc(OC)c2OC)CC(O)C1` (stereo not given), with 125.8%.

Regarding `CC(C)(C)c1cnc(CN2CCC(NC(=O)Nc3ccccc3)CC2)o1`, the “Percent Effect” value is listed as 8.013%.

As to `N#Cc1c(N)nc2c(c1C1CCOC1)CCc1cc(O)ccc1-2` (stereo not given), the “Percent Effect” value is 95.46%. As for `Cn1nccc1C(=O)NC(C)(C)c1noc(C(C)(C)C)n1`, the figure is 27.22%; as for `CNC(=O)NCCc1csc2ccccc12`, -2.127%; as for `NC(=O)CSc1nnc2[nH]c(=O)c3c(n12)CCCC3`, 2.529%. Consider `CSCC(=O)N1CCC(Oc2cccc(C)c2)CC1`, for which the “Percent Effect” value is 1.414%. As for `Cc1nc(CC(=O)N2CCC(c3ccn4nccc4n3)CC2)cs1`, the figure is 100.2%; as for `Cc1nn(C)c(C)c1C1CCCN1Cc1cn2ccsc2n1` (stereo not given), 7.69%; as for `CC(C)OCCCNC(=O)CS(=O)(=O)Cc1ccc(C(C)(C)C)cc1`, 103.7%. As to `Cn1cc(C(=O)NC[C@H]2OC[C@@H]3CCN(C4CCOCC4)C[C@@H]32)cn1.O=C(O)C(F)(F)F`, the “Percent Effect” value is given as -10.96%. For the compound `CCNc1ncc(C(=O)N[C@H]2CC[C@H](n3cnnc3)CC2)cn1`, the “Percent Effect” value was -5.329%. Regarding `CCC1CN(CCNC(C)=O)CCN1CCOC` (stereo not given), the “Percent Effect” value came to 1.458%. As for `COCCOc1ncccc1C(=O)Nc1c(C)cnn1CC1CC1`, the figure is -11.28%; as for `COc1ccc(CNCCc2cc(F)cc3c2OCOC3)cc1O`, 19%; as for `CCN(Cc1ccccc1)C(=O)CN1CCCCC1Cn1cncn1` (stereo not given), -8.051%.

For `CNc1cncc(C2CCCN2C(=O)c2ccc3oc(=O)n(C)c3c2)n1` (stereo not given), the “Percent Effect” value is given as -20.51%.

For the compound `CCn1cnnc1CCNC(=O)C(C)(C)c1cccc(Cl)c1`, the “Percent Effect” value stood at -6.534%.

In the case of `Cc1nc(C2CCCN2CC(=O)N(Cc2ccsc2)C2CC2)no1` (stereo not given), the “Percent Effect” value is -3.982%. In the case of `COc1ccccc1C(CNC(=O)NCc1cc[nH]n1)N1CCCC1` (stereo not given), the “Percent Effect” value was 5.725%. As to `COc1c(NC(=O)N(C)CCOc2ccccc2)c(C)nn1C`, the “Percent Effect” value is -49.81%.

Consider `O=c1c2cnc(N3CCCCC3)nc2ccn1-c1ccccc1`, for which the “Percent Effect” value was 8.71%. As to `CCCN1CCN(C(=O)C(C)n2cc(Br)cn2)CC1` (stereo not given), the “Percent Effect” value was found to be 6.17%.

As to `Cc1nc(N2CCOCC2)nc(C)c1NC(=O)Cc1ccc(Cl)cc1`, the “Percent Effect” value is given as -11.2%. Then `CC(C)Cn1ccnc1CNC(=O)NC(C)c1nccs1` (stereo not given), with -12.96%. With `CN(C)c1cc(CNC(=O)Nc2nnc(C3CC3)s2)ccn1`, the “Percent Effect” value was 137.2%.

For the compound `O=C(CN1CCOCC1CC(=O)c1ccco1)NCc1ccccn1` (stereo not given), the “Percent Effect” value is -22.29%.

Consider `Cc1ccccc1-c1cncc(C2CCN(S(=O)(=O)N(C)C)CC2)n1`, for which the “Percent Effect” value worked out at 110.9%. Turning to `CS(=O)(=O)NCc1cncc2c1CCN(C(=O)c1ccccn1)C2`, the “Percent Effect” value is 100.5%. As for `CC(=O)Nc1ccc(Oc2ccc(CN3CCCC3)cc2F)cc1`, the figure is 96.27%; as for `Cc1cnn(-c2cncc(C(N)=O)c2)c1`, -7.115%; as for `CN1CC(c2ccccc2)CC12CCN(C(=O)c1cncc(Cl)c1)CC2` (stereo not given), 1.146%.

Turning to `Cc1cc(C)n(-c2ccc(C(=O)NCC(CO)Cc3ccco3)cc2)n1` (stereo not given), the “Percent Effect” value was found to be 116.9%.

Consider `Cc1cnc(CNC(=O)N(Cc2ccccc2)CC(C)(C)O)s1`, for which the “Percent Effect” value is recorded as -9.272%.
